From the supplement of paper PMC11732987, “Enantioselective OTUD7B fragment discovery through chemoproteomics screening and high-throughput optimisation” (Communications Chemistry, 2025)

Columns and labels:
Assay in all cases: log2 ratio of Biotin-Ahx-Ub-VS probe labelling (fragment/DMSO); higher = less target engagement (more negative = stronger competition), active = hit call of the paper (q ≤ 0.05, log2 ratio ≤ -1)
Settings in all cases: compound concentration: 200 uM; treatment time: 3 h
USP19 = target: T1, USP19 (UniProt O94966)
T1 sequence (whole entry): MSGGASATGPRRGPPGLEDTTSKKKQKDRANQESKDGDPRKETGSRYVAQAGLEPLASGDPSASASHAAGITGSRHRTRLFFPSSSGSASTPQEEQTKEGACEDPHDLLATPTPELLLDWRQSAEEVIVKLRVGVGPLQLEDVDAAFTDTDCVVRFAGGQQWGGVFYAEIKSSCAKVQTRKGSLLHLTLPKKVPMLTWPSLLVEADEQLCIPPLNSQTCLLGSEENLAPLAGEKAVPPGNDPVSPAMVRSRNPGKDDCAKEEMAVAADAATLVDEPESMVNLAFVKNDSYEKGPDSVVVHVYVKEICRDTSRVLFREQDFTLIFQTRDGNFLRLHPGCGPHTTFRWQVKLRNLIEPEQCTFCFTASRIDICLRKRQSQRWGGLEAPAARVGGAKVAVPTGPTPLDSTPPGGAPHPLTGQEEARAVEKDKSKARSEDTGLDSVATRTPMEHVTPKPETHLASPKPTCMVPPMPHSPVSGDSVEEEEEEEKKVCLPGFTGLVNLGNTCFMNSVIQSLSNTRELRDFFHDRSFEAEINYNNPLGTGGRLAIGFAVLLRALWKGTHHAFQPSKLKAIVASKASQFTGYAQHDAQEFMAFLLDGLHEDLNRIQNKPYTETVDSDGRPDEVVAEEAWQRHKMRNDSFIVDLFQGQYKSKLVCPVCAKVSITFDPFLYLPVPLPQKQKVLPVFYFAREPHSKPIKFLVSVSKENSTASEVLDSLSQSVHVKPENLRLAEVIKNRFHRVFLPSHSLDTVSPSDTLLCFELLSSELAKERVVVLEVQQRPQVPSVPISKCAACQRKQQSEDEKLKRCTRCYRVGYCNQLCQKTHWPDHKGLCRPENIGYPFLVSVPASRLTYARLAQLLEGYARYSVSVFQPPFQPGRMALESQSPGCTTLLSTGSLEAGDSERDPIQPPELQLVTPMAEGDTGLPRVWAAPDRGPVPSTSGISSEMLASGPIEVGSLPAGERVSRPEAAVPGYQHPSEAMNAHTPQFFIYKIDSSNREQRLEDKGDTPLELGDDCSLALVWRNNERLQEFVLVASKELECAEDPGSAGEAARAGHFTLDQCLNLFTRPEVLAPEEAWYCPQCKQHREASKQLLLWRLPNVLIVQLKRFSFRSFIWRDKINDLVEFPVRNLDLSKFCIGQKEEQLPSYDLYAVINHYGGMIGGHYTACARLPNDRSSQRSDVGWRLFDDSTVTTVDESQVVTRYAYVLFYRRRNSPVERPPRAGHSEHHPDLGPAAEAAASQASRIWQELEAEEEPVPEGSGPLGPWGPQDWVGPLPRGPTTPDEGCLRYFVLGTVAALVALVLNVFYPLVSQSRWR
Outline: (§1)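 Fragment (200 µM) or vehicle was incubated for 3 h with triplicate HEK293T lysate samples of 495 µg, which were then treated with Biotin-Ahx-Ub-VS at 0.5 µM final for 1 h. Labelled DUBs were enriched on NeutrAvidin, digested with LysC and trypsin, and analysed by diaPASEF LC-MS/MS. Values are average log2 fragment/vehicle ratios from an unpaired t-test on global-median-normalised Spectronaut label-free quantities, using proteins with ≥2 unique peptides.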

USP22 = target: T2, USP22 (UniProt Q9UPT9)
T2 sequence (whole entry): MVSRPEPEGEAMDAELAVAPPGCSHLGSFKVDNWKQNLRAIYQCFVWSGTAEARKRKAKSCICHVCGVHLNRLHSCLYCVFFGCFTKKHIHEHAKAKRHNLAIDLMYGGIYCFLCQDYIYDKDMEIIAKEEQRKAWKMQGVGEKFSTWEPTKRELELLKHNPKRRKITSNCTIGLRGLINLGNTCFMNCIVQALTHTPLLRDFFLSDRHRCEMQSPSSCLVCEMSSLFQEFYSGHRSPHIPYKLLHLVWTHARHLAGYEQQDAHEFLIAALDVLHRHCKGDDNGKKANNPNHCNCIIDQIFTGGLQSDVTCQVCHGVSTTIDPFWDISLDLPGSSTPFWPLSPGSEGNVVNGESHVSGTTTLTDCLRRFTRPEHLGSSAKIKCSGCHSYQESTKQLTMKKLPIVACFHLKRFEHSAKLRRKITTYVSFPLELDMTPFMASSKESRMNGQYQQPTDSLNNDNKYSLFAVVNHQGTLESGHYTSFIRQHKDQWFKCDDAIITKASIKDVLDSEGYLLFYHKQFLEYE
Outline: as §1

USP24 = USP24 (UniProt Q9UPU5)
Outline: as §1

USP25 = target: T3, USP25 (UniProt Q9UHP3)
T3 sequence (whole entry): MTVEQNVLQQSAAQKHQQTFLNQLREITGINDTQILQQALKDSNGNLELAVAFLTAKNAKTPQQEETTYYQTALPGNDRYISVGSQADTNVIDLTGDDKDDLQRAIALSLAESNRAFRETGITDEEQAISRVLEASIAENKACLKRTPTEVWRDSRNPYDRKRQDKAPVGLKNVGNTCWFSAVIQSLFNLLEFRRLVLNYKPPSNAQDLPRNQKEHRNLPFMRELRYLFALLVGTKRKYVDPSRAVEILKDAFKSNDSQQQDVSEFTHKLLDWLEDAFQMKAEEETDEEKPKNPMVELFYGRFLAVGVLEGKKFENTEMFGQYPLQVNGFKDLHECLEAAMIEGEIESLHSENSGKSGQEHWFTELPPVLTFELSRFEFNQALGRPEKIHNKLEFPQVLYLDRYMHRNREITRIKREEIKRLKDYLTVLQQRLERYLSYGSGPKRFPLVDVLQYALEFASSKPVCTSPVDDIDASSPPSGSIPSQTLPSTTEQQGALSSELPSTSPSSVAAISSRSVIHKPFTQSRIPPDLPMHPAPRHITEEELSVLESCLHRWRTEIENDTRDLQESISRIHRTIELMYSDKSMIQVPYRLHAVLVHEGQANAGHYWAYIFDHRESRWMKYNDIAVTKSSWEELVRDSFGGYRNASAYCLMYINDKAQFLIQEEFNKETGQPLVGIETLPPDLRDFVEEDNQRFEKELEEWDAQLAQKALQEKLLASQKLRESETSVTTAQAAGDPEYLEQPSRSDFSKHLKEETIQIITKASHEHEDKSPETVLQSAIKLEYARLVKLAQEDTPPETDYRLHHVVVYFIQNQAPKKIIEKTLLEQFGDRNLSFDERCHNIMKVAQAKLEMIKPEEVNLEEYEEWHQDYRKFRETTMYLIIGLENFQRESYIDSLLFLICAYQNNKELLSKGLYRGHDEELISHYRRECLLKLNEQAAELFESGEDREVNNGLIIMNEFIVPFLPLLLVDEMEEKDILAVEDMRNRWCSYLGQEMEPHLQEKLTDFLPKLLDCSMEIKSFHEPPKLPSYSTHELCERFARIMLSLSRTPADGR
Outline: as §1

USP28 = target: T4, USP28 (UniProt Q96RU2)
T4 sequence (whole entry): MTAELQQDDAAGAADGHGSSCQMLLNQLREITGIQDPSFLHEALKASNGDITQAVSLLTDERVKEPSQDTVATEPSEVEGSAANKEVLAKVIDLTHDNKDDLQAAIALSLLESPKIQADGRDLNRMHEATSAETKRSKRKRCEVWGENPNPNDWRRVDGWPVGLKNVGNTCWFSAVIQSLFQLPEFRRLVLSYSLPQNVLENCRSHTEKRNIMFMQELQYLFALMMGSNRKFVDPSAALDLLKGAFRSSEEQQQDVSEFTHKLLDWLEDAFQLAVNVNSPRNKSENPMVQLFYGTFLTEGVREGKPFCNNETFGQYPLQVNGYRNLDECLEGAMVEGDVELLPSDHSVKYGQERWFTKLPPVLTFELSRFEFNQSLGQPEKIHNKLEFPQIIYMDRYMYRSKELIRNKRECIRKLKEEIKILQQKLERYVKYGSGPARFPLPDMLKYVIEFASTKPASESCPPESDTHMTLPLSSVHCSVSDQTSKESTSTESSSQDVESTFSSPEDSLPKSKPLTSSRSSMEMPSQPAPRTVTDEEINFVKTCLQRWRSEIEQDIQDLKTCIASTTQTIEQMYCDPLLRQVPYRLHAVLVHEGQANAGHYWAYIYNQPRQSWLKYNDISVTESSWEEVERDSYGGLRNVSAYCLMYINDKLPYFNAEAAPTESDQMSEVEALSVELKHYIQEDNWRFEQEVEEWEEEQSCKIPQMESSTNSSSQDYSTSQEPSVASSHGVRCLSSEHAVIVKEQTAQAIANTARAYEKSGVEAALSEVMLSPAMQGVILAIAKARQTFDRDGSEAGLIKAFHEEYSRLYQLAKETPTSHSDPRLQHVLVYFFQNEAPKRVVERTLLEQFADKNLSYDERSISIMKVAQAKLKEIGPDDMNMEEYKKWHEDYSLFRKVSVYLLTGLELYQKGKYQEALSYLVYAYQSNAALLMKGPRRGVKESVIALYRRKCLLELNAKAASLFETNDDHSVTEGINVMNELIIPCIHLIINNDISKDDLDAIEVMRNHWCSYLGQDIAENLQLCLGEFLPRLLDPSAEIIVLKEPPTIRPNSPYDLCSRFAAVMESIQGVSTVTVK
Outline: as §1

Measured: log2 ratio of Biotin-Ahx-Ub-VS probe labelling

USP24, sequence (Q9UPU5 whole entry): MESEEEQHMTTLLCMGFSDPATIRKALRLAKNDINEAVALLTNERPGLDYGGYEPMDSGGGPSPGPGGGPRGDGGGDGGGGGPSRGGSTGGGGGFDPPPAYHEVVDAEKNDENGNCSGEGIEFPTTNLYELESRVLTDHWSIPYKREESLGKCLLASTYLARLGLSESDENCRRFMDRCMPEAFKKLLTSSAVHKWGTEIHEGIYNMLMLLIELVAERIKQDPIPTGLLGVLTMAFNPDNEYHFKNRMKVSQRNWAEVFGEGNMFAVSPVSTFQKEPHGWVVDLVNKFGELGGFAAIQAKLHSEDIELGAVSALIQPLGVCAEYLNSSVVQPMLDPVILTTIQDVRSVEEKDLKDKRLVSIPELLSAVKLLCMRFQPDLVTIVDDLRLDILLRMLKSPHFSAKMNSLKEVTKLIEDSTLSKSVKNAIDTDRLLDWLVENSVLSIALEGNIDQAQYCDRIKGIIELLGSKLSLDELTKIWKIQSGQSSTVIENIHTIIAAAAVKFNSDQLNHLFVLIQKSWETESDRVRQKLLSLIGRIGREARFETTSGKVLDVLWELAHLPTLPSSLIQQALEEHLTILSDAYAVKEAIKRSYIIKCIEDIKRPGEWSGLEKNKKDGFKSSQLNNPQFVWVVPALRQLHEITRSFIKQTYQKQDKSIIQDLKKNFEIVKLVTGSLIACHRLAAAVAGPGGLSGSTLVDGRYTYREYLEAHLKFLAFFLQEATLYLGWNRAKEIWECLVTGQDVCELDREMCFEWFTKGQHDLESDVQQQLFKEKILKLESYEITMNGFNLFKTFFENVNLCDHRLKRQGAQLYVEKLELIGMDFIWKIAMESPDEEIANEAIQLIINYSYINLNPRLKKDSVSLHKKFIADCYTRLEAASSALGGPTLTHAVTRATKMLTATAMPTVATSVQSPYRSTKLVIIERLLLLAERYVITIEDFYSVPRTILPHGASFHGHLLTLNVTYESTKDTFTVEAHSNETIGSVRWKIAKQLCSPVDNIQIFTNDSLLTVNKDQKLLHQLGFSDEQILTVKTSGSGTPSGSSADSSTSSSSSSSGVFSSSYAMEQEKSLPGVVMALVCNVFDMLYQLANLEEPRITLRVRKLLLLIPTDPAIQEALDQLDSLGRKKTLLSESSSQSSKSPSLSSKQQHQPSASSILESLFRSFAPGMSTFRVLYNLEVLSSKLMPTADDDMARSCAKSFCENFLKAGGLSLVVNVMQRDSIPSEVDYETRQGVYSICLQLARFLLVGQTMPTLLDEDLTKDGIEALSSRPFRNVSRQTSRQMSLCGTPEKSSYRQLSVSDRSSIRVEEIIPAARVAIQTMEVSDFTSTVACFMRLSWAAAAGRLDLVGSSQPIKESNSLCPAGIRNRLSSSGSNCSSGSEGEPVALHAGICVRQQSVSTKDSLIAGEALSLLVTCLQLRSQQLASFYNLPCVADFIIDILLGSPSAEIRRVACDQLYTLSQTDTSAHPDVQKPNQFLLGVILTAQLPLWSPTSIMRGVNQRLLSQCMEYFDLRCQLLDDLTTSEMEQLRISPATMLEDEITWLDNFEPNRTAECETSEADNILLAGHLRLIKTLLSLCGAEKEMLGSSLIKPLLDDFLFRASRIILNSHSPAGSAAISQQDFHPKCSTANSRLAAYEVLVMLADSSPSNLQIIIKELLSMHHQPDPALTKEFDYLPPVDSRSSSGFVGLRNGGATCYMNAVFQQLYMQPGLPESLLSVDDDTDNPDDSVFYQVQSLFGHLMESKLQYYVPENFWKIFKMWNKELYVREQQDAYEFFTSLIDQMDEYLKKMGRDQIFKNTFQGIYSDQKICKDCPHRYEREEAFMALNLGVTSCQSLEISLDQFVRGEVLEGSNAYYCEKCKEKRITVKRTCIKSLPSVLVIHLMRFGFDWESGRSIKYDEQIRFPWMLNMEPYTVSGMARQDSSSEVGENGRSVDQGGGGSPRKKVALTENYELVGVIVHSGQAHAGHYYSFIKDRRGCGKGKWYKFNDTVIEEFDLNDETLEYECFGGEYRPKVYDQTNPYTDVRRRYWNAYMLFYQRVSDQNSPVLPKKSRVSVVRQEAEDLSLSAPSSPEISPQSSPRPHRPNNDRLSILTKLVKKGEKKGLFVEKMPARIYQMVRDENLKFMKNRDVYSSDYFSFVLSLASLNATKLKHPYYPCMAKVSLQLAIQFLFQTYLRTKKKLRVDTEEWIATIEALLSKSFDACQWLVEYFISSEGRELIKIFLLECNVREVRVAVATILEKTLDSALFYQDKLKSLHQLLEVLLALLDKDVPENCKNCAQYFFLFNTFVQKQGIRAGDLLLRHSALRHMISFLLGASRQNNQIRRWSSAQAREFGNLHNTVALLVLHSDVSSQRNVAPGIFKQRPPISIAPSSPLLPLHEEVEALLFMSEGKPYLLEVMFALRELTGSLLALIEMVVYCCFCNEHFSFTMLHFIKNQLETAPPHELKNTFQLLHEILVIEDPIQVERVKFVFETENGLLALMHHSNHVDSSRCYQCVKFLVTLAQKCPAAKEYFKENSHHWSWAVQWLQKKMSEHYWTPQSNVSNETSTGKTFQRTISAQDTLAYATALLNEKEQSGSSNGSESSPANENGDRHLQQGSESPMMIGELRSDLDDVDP

O=C(CCl)NC1CCCCNC1=O (stereo not given)
inactive: USP19 -0.125 | USP22 -0.0454 | USP24 -0.299 | USP25 -0.212 | USP28 -0.482
